In PubChem BioAssay (NCATS):
Calls of active or inactive are those of the source. Where a call stands in place of a potency, no number is given. Calls follow the shape of the dose curve; as a rule, active = well fitted inhibition curve with a large enough effect; inconclusive = small, poorly fitted or top-dose-only effect; inactive = flat fitted curve, though single readings scatter.

These molecules were tested against ATP-dependent DNA helicase Q1 (Homo sapiens) (UniProt P46063) (assay: qHTS Validation Assay for Inhibitors of RecQ-Like Dna Helicase 1 (RECQ1) (AID 2353)). Conditions: recombinant RECQ1 helicase DNA unwinding assay; series mostly up to 25.6 µM.
ATP-dependent DNA helicase Q1 (Homo sapiens), sequence (P46063 whole entry, looked up): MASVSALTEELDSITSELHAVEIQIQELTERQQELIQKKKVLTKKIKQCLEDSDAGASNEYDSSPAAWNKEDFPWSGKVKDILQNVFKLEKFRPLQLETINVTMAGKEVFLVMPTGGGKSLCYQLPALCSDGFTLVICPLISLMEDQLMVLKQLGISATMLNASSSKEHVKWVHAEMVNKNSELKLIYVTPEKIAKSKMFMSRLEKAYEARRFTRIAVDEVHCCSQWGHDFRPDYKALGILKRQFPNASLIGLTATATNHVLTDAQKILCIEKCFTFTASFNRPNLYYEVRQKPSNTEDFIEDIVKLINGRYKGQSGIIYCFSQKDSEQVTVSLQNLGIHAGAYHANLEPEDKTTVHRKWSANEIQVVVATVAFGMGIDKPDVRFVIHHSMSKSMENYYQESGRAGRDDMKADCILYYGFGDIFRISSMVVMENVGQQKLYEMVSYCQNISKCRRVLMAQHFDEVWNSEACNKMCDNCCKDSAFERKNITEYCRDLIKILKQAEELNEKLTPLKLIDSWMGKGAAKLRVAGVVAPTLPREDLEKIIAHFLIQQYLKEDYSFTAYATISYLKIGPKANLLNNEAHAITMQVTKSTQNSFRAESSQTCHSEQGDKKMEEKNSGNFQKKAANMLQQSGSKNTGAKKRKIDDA
Excerpt: Survival of cells and the faithful propagation of the genome depend on elaborate mechanisms of detecting and repairing DNA damage. Treatment of advanced cancer relies on radiation therapy or chemotherapy, which kill cancer cells by causing extensive DNA damage. It is often found, that cancer cells develop resistance to therapy through enhanced activity of DNA repair functions; this has led to an increased interest in developing drugs that interfere with DNA repair, which could sensitize cancer cells to conventional therapy.
This validation qHTS assay pertains to human RECQ1, which is important in resolving abnormal DNA structures formed during replication or homologous recombination. Shutting down the expression of RECQ1 leads to chromosomal instability and higher radiation sensitivity in cultured cells.
The validation assay was a fluorescence quenching based kinetic qHTS for RECQ1 Helicase DNA unwinding. The activity was measured as ATP-dependent separation of a 20-bp DNA duplex extended by 30-nt single-stranded tails (forked duplex). The forked DNA substrate was tagged with rhodamine fluorophore (carboxytetramethyl rhodamine, TAMRA) and BHQ-2 (Black Hole Quencher 2) dark quencher. Strand separation results in an increase in the fluorescence of TAMRA (excitation 525 nm, emission 598 nm). This substrate construct operates in a red-shifted region where very few compound library members have been noted to fluoresce (PubChem AIDs 593 and 594). An additional feature of the assay is the inclusion of 2.5 ug/ml poly (dIdC), to reduce interference by compounds such as DNA intercalators, a major source of false inhibitors.
Opher Gileadi, Structural Genomics Consortium, University of Oxford
Screening Center PI: Austin, C.P.
Screening Center: NIH Chemical Genomics Center [NCGC]
Three uL of reaction buffer (25 mM Tris-HCl (pH 8.0), 5 mM NaCl, 2 mM MgCl2, 1mM DTT, 0.01% Tween- 20, and 2.5 ug/ml poly(dI-dC), including enzyme (50 nM RECQ1T1), were dispensed into a 1536-well Greiner black assay plate via solenoid-valve based nanoliter dispensers. Compounds (23 nl each in columns 5-48) and control (23 nl each in column 2 as dose-response) were transferred via a Kalypsys pintool equipped with a 1536-pin array. The plates were incubated for 15 min at room temperature, and then 1 ul of substrates (200 nM DNA and 2 mM ATP, final concentrations) was added to start the reaction. The plate was transferred into a ViewLux high-throughput CCD imager where the reaction progress was measured in a discontinuous kinetic mode (two reads spaced 2 hours apart, with intermediate room temperature incubation of the covered assay plate) by using standard red-fluorescence optics (excitation filter 525 nm, emission filter 598 nm). Enzyme-free and vehicle (DMSO) controls were included for signal normalization.

Compound	Potency
CCCCCCCCCCCCCCC[C@H](O)[C@H](N)CO	inactive
N[C@@H](Cc1ccc(F)cc1)C(=O)O	inactive
O=C(O)C1=CCNCC1	inactive
CN(C)CCC(c1ccc(Br)cc1)c1ccccn1 (stereo not given)	inactive
CC(C)NC[C@H](O)COc1ccc(CC(N)=O)cc1	inactive
Cn1cc(C(=O)OCC2CCN(CCNS(C)(=O)=O)CC2)c2ccccc21	inactive
Cn1c(=O)c2[nH]c(-c3ccc(S(=O)(=O)O)cc3)nc2n(C)c1=O	inactive
O=C(OCCN1CCOCC1)C1(c2ccccc2)CCCCC1	inactive
CC(C)NCC(O)COc1ccc(CC(N)=O)cc1 (stereo not given)	inactive
Cc1nc2c(OCc3ccccc3)cccn2c1CC#N	inactive
C=CCN1CCc2cc(O)c(O)cc2C(c2ccccc2)C1 (stereo not given)	inactive
CNC(=O)c1cc2c(cn1)[nH]c1ccccc12	inactive
NCC(O)(CS(=O)(=O)O)c1ccc(Cl)cc1 (stereo not given)	inactive
Nc1ccc(-c2ccc3ccccc3n2)cc1	inactive
CCCCOC(=O)NS(=O)(=O)c1sc(CC(C)C)cc1-c1ccc(Cn2c(CC)nc3c(C)cc(C)nc32)cc1	inactive
O=C1C2C=CC=CC2=NC(=S)N1CCN1CCC(=C(c2ccc(F)cc2)c2ccc(F)cc2)CC1 (stereo not given)	inactive
Cc1cccc(C2CN(C)CCc3c2cc(O)c(O)c3Cl)c1 (stereo not given)	inactive
N#C/C(=C\c1ccc(O)c(O)c1)C(=O)NCCc1ccccc1	inactive
CCCn1c(=O)c2[nH]c(C3CCCC3)nc2n(CCC)c1=O	inactive
CCN(CC)CCOC(=O)c1cc(Cl)c(N)cc1OC	inactive

Compound	Potency
O=c1ccn([C@@H]2O[C@H](COP(=O)(O)OP(=O)(O)O)[C@@H](O)[C@H]2O)c(=O)[nH]1	inactive
C=CCN1CCc2c(cc(O)c(O)c2Cl)C(c2ccccc2)C1 (stereo not given)	inactive
c1ccc2nc(C3=NCCN3)ccc2c1	inactive
CCC1(O)CC2CN(CCc3c([nH]c4ccccc34)[C@@](C(=O)OC)(c3cc4c(cc3OC)N(C=O)C3[C@]45CCN4CC=C[C@@](CC)([C@@H](OC(C)=O)[C@]3(O)C(=O)OC)[C@H]45)C2)C1 (stereo not given in full)	inactive
CC1=C(/C=C/C(C)=C/C=C/C(C)=C\C(=O)O)C(C)(C)CCC1	inactive
Cc1nc(N=Nc2ccc(S(=O)(=O)O)cc2S(=O)(=O)O)c(COP(=O)(O)O)c(C=O)c1O	inactive
O=C(O)Cc1c[nH]c2ccc(O)cc12	inactive
CC(N)=O	inactive
CCCN(CCc1ccccc1)C1CCc2c(O)cccc2C1 (stereo not given)	inactive
Cn1cc(C(F)(F)F)nc1-c1ccc(OCC(O)CNCCOc2ccc(O)c(C(N)=O)c2)cc1 (stereo not given)	inactive
N[C@H]1CONC1=O	inactive
c1ccc(C2CN3CCSC3=N2)cc1 (stereo not given)	inactive
OC[C@H]1O[C@@H](n2cnc3cncnc32)[C@H](O)[C@@H]1O	inactive
Nc1ccc(N2C(=O)c3ccccc3C2=O)c(Cl)c1	inactive
C=C(C)C1CC=C(C(=O)O)CC1 (stereo not given)	inactive
COc1ccc(-c2ccc(N)[n+](CCCC(=O)O)n2)cc1	inactive
N=C(N)c1ccc(N)cc1	inactive
O=C(O)c1ccccc1Nc1cccc(OCc2ccc3ccccc3n2)c1	inactive
N[C@@H](CCC(=O)N[C@H](CSN=O)C(=O)NCC(=O)O)C(=O)O	inactive
O=C1OC(=O)C2C3CCC(O3)C12 (stereo not given)	inactive
